Compound activity as filed in PubChem.
HT1080 IDH1KD tx – qHTS for induction of synthetic lethality in tumor cells producing 2HG: qHTS for the HT-1080-IDH1KD cell line; HT-1080 IDH1 knockdown viability, ATP luminescence, 48 h; Potency, µM (highest dose often 46.1 µM), inactives show top-dose activity, negative = toxicity, most hits filed as cytotoxic; 2% of 360,000 active; AID 686971, 2013;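 also: potency is read from the fitted curve at half-maximal effect; 0% = DMSO wells and -100% = cell-free medium wells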
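After a 2 h attachment period, IDH1KD HT-1080 cells took pin-transferred compound for 48 h at 37 °C; ATP-based luminescence after 10 min room-temperature reagent incubation reported viability.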
DT40 TDP1 no CPT – qHTS for Inhibitors of human tyrosyl-DNA phosphodiesterase 1 (TDP1): qHTS in cells in absence of CPT; DT40 Tdp1-/- hTDP1 cells, no CPT, ATP luminescence, 48 h; Potency, µM (top dose mostly 46.2 µM), for the others: top-dose activity change, negative = growth inhibition, most hits filed as inhibitors; 15% of 420,000 active; also: potency is read from the fitted curve at half-maximal effect; nearly all actives have a fitted effect of over 55% in size
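Chicken DT40 Tdp1-/- cells complemented with human TDP1, screened without camptothecin (DMSO vehicle only), 400 cells/well. Compounds pin-transferred, cells incubated at 37 °C for at least 48 hr. Growth read as ATP-dependent luminescence (CellTiter-Glo, 30 min at RT).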
DT40 TDP1 CPT – qHTS for Inhibitors of human tyrosyl-DNA phosphodiesterase 1 (TDP1): qHTS in cells in presence of CPT. chicken DT40 Tdp1-/-;hTDP1 cells + 20 nM CPT, ATP luminescence, 48 h. 12% of 420,000 active. Potency, µM (highest dose often 46.2 µM), without a hit: at the highest dose activity change, negative = growth inhibition, usual class: inhibitors; also: potency is read from the fitted curve at half-maximal effect; nearly all actives have a fitted effect of over 55% in size
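Chicken DT40 Tdp1-/- cells stably complemented with human TDP1 were seeded at 400 cells/well in medium containing 20 nM camptothecin, exposed to pin-transferred compounds, and grown at 37 °C for at least 48 hr. Viability was read as ATP luminescence.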
ALOX12 inh – Primary qHTS assay for inhibitors of human arachidonate 12S-lipoxygenase (ALOX12): Round 2; purified 12hLO, xylenol orange hydroperoxide absorbance; Potency, µM (doses to about 108 µM), inactives show at the top dose activity change, negative = inhibition, usual class: inhibitors; 1.1% of 580,000 active; also: potency is read from the fitted curve at half-maximal effect
Target sequence (P18054 whole entry, looked up): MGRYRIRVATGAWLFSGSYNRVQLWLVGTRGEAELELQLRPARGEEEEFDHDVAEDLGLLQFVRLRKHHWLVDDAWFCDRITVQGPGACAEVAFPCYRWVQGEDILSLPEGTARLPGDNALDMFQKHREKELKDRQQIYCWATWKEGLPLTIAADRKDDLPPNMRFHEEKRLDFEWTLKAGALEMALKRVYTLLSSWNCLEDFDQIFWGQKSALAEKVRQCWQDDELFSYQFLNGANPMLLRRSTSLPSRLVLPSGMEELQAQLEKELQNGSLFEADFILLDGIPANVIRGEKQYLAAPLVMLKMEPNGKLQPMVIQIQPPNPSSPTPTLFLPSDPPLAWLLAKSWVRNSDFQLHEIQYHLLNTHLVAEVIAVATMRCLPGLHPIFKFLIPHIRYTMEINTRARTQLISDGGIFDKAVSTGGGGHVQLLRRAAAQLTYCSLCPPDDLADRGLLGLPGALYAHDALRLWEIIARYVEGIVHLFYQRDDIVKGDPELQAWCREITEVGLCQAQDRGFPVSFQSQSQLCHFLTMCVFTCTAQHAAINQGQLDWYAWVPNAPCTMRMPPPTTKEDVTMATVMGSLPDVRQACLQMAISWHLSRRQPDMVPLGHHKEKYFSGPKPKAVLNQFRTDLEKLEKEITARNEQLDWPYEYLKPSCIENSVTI
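Purified human 12hLO (150 nM final) in 25 mM Hepes, 0.01% Triton X-100, pH 7.0 was preincubated 15 min at room temperature with compound. Then 40 uM arachidonic acid was added, 30 min. Hydroperoxide was read by Fe-XO absorbance ratio 573/405 nm.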
HT1080-NT tox – qHTS for induction of synthetic lethality in tumor cells producing 2HG: qHTS for the HT-1080-NT fibrosarcoma cell line | HT-1080-NT fibrosarcoma viability, CellTiter-Glo ATP luminescence, 48 h | AID 686970, 2013 | 1.6% of 360,000 active | Potency, µM (titrated, usually from 46.1 µM), without a hit: at the highest dose activity, negative = less viability, actives largely listed as cytotoxic;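 also: NT is the 2HG producing partner of a matched IDH1 knockdown line; potency is read from the fitted curve at half-maximal effect; 0% = DMSO-treated cells and -100% = media-only wells without cells; nearly all actives have a fitted effect of over 55% in size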
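Viability by CellTiter-Glo luminescence after 48 h compound exposure at 37C of HT-1080-NT cells (750/well, RPMI, 5% FBS). % activity scaled between DMSO wells and medium-only wells, then curve-fitted and categorized by curve class.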
IL-1B inflam inh – qHTS for Inhibitors of Inflammasome Signaling: IL-1-beta AlphaLISA Primary Screen; THP-1 LPS/ATP IL-1B secretion, AlphaLISA, 16 h; stronger effect = lower value; activity change, % at 57.5 µM; 4.7% of 360,000 active; in the data active = activity change below about -50%; inconclusive = mostly about -30% to -49%
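Secreted IL-1B measured by AlphaLISA bead assay after 16 h compound exposure of THP-1 cells; compounds (final up to 57.5 uM) added 1 h before LPS (250 ng/mL) and ATP (1.25 mM) stimulation; lower signal means less secretion.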
Numbers without * were called inactive; i = inactive; ? = inconclusive; · = no result given; ! = not confirmed by another sample; [ ] = remark or other dose. The full list was thinned out, with hits kept by preference. Unless noted, calls follow the shape of the dose curve; as a rule, active = well fitted curve in the direction sought with a large enough effect; inconclusive = small, poorly fitted or top-dose-only effect, or another doubt; inactive = no such curve, though single readings can be large; an effect the other way counts as inactive or inconclusive. Unless noted, % is scaled to controls: 0 for no effect and ±100 for the full control effect.

SMILES	HT1080 IDH1KD tx	DT40 TDP1 no CPT	DT40 TDP1 CPT	ALOX12 inh	HT1080-NT tox	IL-1B inflam inh
Cc1cccc(N2CCN(CCCNC(=O)C3CCCN(c4ncnc5c4nc4n5CCCCC4)C3)CC2C)c1 (stereo not drawn)	16µM*	12µM*	?	-2%	21µM*	-77*
COCCn1c(SC(C)c2nc(C(C)(C)C)no2)nc2sc(C)c(C)c2c1=O (stereo not drawn)	·	·	·	-1%	·	·
CCCCN1CC(Br)C(=O)NC1=O (stereo not drawn)	10%	18µM*	15µM*	-12%	12%	-10
CCOC(=O)c1ccc(NC(=O)CCc2nc(-c3ccccc3Cl)no2)cc1	?	15µM*	16µM*	13%	?	54
COc1ccc(N2CCN(S(=O)(=O)c3ccc4c(c3)NC(=O)CC(=O)N4)CC2)cc1	-2%	3%	-29%	-9%	1%	33
COc1ccc(/C=C/c2ccnc3ccccc23)c(OC)c1	·	18µM*	22µM*	·	·	·
CCN1C(=S)SC(=O)C1=C1C=C(C)OC(C)=C1	2%	?	-9%	0%	3%	-19
CC(C)NC(=O)C1C(c2ccccc2)=Nc2ccccc2N1C(=O)c1ccc(C(F)(F)F)cc1 (stereo not drawn)	1%	?	?	-63%	8%	1
O=C1Nc2ccccc2CC12CCN(Cc1cccc3ccccc13)C2 (stereo not drawn)	·	·	·	100µM*	·	·
O=C(c1csnn1)N1CCC2(CC1)CN(c1ccccc1)C2	·	?	16µM*	-1%[57.4 µM]	·	·
Cc1ccc(CNc2nc3nc(C)c(CCC(=O)Nc4cccc5ccccc45)c(=O)n3[nH]2)cc1	·	·	·	-23%	·	·
Cc1ccc(-c2csc3ncnc(NCCN4CCOCC4)c23)cc1	-20%	23µM*	?	0%	-28%	-65*
CCCCN1C(=O)c2ccccc2C(C(=O)NCc2cccnc2)C12CCCCC2 (stereo not drawn)	·	·	·	-2%	·	·
C=CCC(C(=O)c1ccccc1)C(=O)c1ccccc1	·	·	·	-22%	·	·
COc1cccc(/C=N/NC(=O)CSc2ccccc2C)c1OC	1%	-15%	4%	-19%	13%	18
O=C(NCCc1ccc(Cl)cc1)c1cccs1	-3%	-14%	-4%	0%	-9%	-26
COc1ccc(/C=C/C(=O)c2ccc(C(C)(C)C)cc2)c(OC)c1OC	·	·	·	-2%	·	·
CC[N+](C)(C)CCOC1CC2CCC1(C)C2(C)C (stereo not drawn)	·	·	·	8%	·	·
CCOC(=O)c1c(NC(=O)c2ccccc2Cl)sc2c1CCCC2	·	?	?	-22%	·	·
Cc1ccc2c(CSc3nncs3)cc(=O)oc2c1C	·	·	·	-2%	·	·
Cc1cnc(CCNC(=O)Nc2ccc3c(c2)OCCO3)n1C1CCC1	·	·	·	95%	·	·
C[C@H](CO)N1C[C@H](C)[C@@H](CN(C)C(=O)NC2CCCCC2)Oc2c(NC(=O)CCC(F)(F)F)cccc2C1=O	6%	-20%	?	-2%	8%	-1
COc1cc2cnc(-c3ccccc3)c(-c3ccc([N+](=O)[O-])cc3)c2cc1OC	-1%	?	?	-8%	5%	-10
COC(=O)c1ccc2nc(-c3ccc(C#N)cc3)c(Cc3cccc(Cl)c3)n2c1	-11%	21µM*	21µM*	?	-4%	0
CN(C)c1ccc(NC(=O)Nc2ccc3c(c2)c(=O)n(C)n3-c2ccccc2)cc1	?	21µM*	?	?	16µM*	-24
SMILES	HT1080 IDH1KD tx	DT40 TDP1 no CPT	DT40 TDP1 CPT	ALOX12 inh	HT1080-NT tox	IL-1B inflam inh
CC(C)n1cc(/C=N/NC(=O)COc2cccc3cccnc23)c2ccccc21	?	?	?	2%	?	-78*
CCCc1[nH]nc2c1C(c1ccncc1)C(C#N)=C(N)O2 (stereo not drawn)	14%[9.24 µM]	-17%	-11%	0%	11%	0
COc1ccc(C(=O)N2CCC(N3CC4CCCN4C3=O)CC2)cc1 (stereo not drawn)	·	·	·	-11%	·	·
Cc1cc(C#N)c2ccccc2n1	8%	-9%	1%	142%	9%	16
Cc1nc2cc(NC(=O)CNC(=O)c3ccco3)ccc2o1	·	·	·	-11%	·	·
O=C(CCC(=O)OCc1ccccc1F)Nc1ccc2c(c1)oc1ccccc12	·	·	·	27%	·	·
Cc1ccc(CNc2ncnc3cc(Cl)ccc23)cc1	23µM*	18µM*	26µM*	-18%	?	1
O=C1NC(C(=O)N2CCOCC2)CN1Cc1ccccc1 (stereo not drawn)	·	·	·	8%[176 µM]	·	·
CCSc1oc(-c2ccco2)nc1S(=O)(=O)c1ccc(F)cc1	4%	?	-8%	28µM*!	4%	-2
CCN(CCNC(=O)c1ccc(CSc2nc3ccncc3[nH]2)cc1)c1ccccc1	5%	-10%	-1%	3%[57.4 µM]	0%	36
Cc1c(O)ccc2c(CN3CCC(O)CC3)cc(=O)oc12	·	·	·	13%	·	·
C[C@@H]1[C@H]2CCCC[C@H]2CN(C(=O)OC(C)(C)C)[C@@H]1CC(=O)c1ccccc1	-6%	16µM*	?	-4%	-8%	12
CC1CCc2sc(C(=O)OCC(=O)NCc3ccc(F)cc3)cc2C1 (stereo not drawn)	21µM*	15µM*	21µM*	-10%	?	7
CCn1c2ccccc2c2cc(NC(=O)COc3ccccc3)ccc21	-25%	23µM*	18µM*	-14%	-23%	-3
Cc1cccc(-c2nc3c(cnn3-c3ccccc3)c(=O)n2-c2ccc(Cl)cc2)c1	·	15µM*	?	-27%	·	·
CC(C)c1ccc(CN(Cc2ccco2)c2cnc(S(C)(=O)=O)nc2C(=O)Nc2ccccc2)cc1	·	12µM*	18µM*	-12%	·	·
COc1cc(NC(=O)COc2cc(O)c3c(c2)OC(C)(C)CC3=O)cc(OC)c1OC	?	0.26µM*	0.46µM*	1%	-20%	-3
C[C@H]1CN([C@@H](C)CO)S(=O)(=O)c2ccc(Br)cc2O[C@H]1CN(C)S(=O)(=O)c1ccccc1	-7%	16µM*	16µM*	2%	-10%	8
Cc1ccc(Sc2ccc(C#N)cc2C)cc1C	·	·	·	18%	·	·
